PubChem BioAssay (Tox21)
Inconclusive results are not listed. A number with no mark means an inactive call. Active and inactive are the calls of the source. Calls follow the shape of the full dose curve.

biological target: Acetylcholinesterase (Homo sapiens) (UniProt P22303); assay: Acetylcholinesterase (AChE) small molecule antagonists: colormetric cell-based qHTS assay (AID 1347395); conditions: SH-SY5Y cells AChE activity, colorimetric (Ellman); series mostly up to 115 µM; activity, negative = inhibition: at the top concentration; also: nearly all actives have a fitted effect of over 30% in size
Sequence (P22303 whole entry, looked up): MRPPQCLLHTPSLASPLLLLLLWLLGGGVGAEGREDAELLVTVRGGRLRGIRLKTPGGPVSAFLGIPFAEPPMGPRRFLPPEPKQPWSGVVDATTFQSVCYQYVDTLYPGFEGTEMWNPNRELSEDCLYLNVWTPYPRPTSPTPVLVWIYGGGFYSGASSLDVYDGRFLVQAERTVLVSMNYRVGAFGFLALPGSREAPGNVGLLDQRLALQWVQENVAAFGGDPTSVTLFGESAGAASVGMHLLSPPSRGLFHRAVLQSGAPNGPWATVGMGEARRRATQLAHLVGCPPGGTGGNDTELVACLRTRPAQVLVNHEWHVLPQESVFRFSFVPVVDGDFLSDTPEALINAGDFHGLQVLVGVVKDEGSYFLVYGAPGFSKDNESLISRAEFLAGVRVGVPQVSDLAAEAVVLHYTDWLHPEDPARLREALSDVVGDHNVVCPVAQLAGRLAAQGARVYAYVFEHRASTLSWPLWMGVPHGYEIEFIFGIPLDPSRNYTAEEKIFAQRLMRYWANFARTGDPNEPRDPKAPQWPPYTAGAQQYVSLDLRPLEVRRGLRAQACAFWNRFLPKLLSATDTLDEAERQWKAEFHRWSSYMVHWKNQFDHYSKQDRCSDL
Method in brief: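 Colorimetric read-out: DTNB detects thiocholine released when cellular AChE in SH-SY5Y cells hydrolyses acetylthiocholine. Cells attached overnight, received compound for 30 min at 37 C, then substrate mix for 90 min at 37 C.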
% is scaled to controls: 0 for no effect and ±100 for the full control effect.

Row | SMILES | activity, negative = inhibition | Potency
1 | COc1ccccc1N1CCN(CC(O)COc2cccc3ccccc23)CC1 (stereo not given) | 3.79% [at 52.9 µM] | 
2 | C1CCCNCCC1 | 3.65% | 
3 | Cc1ccc(N=Nc2c(O)ccc3ccccc23)c(C)c1 | -3.68% [at 52.9 µM] | 
4 | CCCCCC(=O)OCCc1ccccc1 | -2.65% | 
5 | O=C(O)CCCl | 0.205% | 
6 | CO[C@H]1O[C@H](CO)[C@@H](O)[C@H](O)[C@H]1O | 0.981% | 
7 | CN=C(N)NC(=O)Nc1c(C)cccc1C | 0.296% [at 52.9 µM] | 
8 | COc1ccc(NC(C)=O)cc1N |  | inactive
9 | Cc1ccc(S(=O)(=O)NC(=O)NN2CCCCCC2)cc1 |  | inactive
10 | COc1ccc(C(=O)CC(=O)c2ccc(C(C)(C)C)cc2)cc1 | 2.13% | 
11 | COc1ccc(C(=O)c2ccccc2)c(O)c1 |  | inactive
12 | O=C1CCCC(=O)O1 | 0.783% | 
13 | Cc1ncc(CO)c(C=O)c1O | 1.48% [at 52.9 µM] | 
14 | CC(C)OCCO | 3.42% | 
15 | CC(COC(C)(C)C)OCCCO (stereo not given) | 6.07% | 
16 | Cc1ccc2cccnc2c1 | 1.35% | 
17 | CC1(C)O[C@@H]2C[C@H]3[C@@H]4C[C@H](F)C5=CC(=O)CC[C@]5(C)[C@H]4[C@@H](O)C[C@]3(C)[C@]2(C(=O)CO)O1 |  | inactive
18 | O[C@@H]([C@H](O)[C@H](O)CBr)[C@H](O)CBr | -1.23% | 
19 | Cc1ccc(C(=O)Oc2ccc(C(O)CNC(C)(C)C)cc2OC(=O)c2ccc(C)cc2)cc1 (stereo not given) | 3.62% [at 52.9 µM] | 
20 | CC(=O)CC(=O)Nc1ccccc1 |  | inactive

Row | SMILES | activity, negative = inhibition | Potency
21 | CC(C)C(=O)OCc1ccccc1 | 2.08% | 
22 | CCNc1ccccc1 |  | inactive
23 | CCn1ccnc1CC1COc2ccccc2O1 (stereo not given) | -5.32% [at 52.9 µM] | 
24 | CCSC(=O)N(CC)CC | 3.58% | 
25 | COc1cc2c(c(OC)c1OC)-c1ccc(OC)c(=O)cc1[C@@H](NC(C)=O)CC2 |  | inactive
26 | Nc1cc([N+](=O)[O-])ccc1O |  | inactive
27 | OC[C@H]1O[C@@H](O[C@H]2[C@H](O)[C@@H](O)[C@H](O)O[C@@H]2CO)[C@H](O)[C@@H](O)[C@H]1O | -1.76% | 
28 | CC(O)(c1ccc(Cl)cc1)c1ccc(Cl)cc1 | -5.72% | 
29 | COCCOC(=O)CC#N | 0.372% | 
30 | C#CC(C)(O)CC(C)C (stereo not given) | -0.0931% | 
31 | CCCCN(CCO)CCO | -0.558% | 
32 | CCCCCCCCCCC(=O)O | 0.59% | 
33 | CC(=O)Nc1ccc(C(=O)O)cc1 |  | inactive
34 | CCCCC(CC)COC(=O)c1ccccc1 (stereo not given) | -2.34% | 
35 | CN(C)c1ccc(/C=C/c2ccc([N+](=O)[O-])cc2)cc1 | 3.64% [at 10.5 µM] | 
36 | O=C(O)c1cc(C(=O)O)cc(C(=O)O)c1 | 0.463% | 
37 | O=C(OCc1ccccc1)c1ccccc1O |  | inactive
38 | COc1ccc(Nc2ccccc2)c(C)c1 |  | inactive
39 | CN=C(NC#N)Nc1ccc(C2=NNC(=O)CC2C)cc1 (stereo not given) | 2.05% [at 52.9 µM] | 
40 | CCCCCCCC(OC)OC | 0.194% [at 52.9 µM] | 
